Assay results reported in PubChem BioAssay.
The source made the active and inactive calls.

What was measured:
[1] = system: PRMT1 (protein arginine N-methyltransferase 1); experiment: PRMT1 binders on small-molecule microarrays, primary screen, biochemical, small-molecule microarray, 635 nm fluorescence (AID 1088); conditions: small-molecule microarray binding, higher = more signal;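 note: binding of Prmt1 protein to compounds spotted on small-molecule microarray slides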
[2] = yeast growth modulation, basal conditions, primary screen, YJM789 clinical isolate, OD600, 24 h (AID 1089);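 note: growth of clinical yeast isolate S. cerevisiae YJM 789 seeded 1000 cells per well; test concentration not given here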; conditions: S. cerevisiae YJM789 growth, higher = more signal, called active from +8 up or from −8 down
[3] = fission yeast growth modulation, primary screen, strain 972, OD600, 24 h, no modulator (AID 1090);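 note: basal condition with compound alone and no growth modifier present; test concentration not given here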; conditions: S. pombe 972 growth, higher = more signal, called active from +8 up or from −8 down
[4] = S. cerevisiae growth modulation with rapamycin, primary screen, strain BY4716, OD600, 96 h (AID 1091); conditions: higher = more signal, called active from +8 up or from −8 down; note: test concentration not given here
[5] = biological target: Torsin-1A-interacting protein 2 (Homo sapiens) (UniProt Q8NFQ8); experiment: LULL1 binders on small-molecule microarray, primary screen, cell lysate, human LULL1 lysate, 635/667 nm fluorescence (AID 1092); conditions: hLULL1 lysate binding, 635 nm fluorescence, higher = more signal;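 note: probe is lysate of COS7 cells overexpressing human LULL1; score merges per-feature 667 nm fluorescence with signal-to-noise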
Chain of Torsin-1A-interacting protein 2 (Homo sapiens) (Q8NFQ8 whole entry, looked up): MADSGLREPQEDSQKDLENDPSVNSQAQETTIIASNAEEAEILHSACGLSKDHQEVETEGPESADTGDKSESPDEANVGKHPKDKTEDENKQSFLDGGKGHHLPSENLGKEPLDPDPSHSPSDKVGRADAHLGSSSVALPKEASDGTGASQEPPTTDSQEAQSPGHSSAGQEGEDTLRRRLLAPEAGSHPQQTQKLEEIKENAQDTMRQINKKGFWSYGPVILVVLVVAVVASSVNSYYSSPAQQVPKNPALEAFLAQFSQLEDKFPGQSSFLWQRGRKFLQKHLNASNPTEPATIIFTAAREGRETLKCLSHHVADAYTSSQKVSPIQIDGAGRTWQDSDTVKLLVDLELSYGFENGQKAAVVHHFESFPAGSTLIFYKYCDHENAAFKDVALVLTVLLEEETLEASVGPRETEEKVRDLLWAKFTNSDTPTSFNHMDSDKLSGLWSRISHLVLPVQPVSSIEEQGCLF

[6] = E. coli growth modulation, two-sided OD650, primary screen, E. coli filamentation project, strain DRC41, 24 h (AID 1093); conditions: OD650, 24 h, higher = more signal, called active from +8 up or from −8 down;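 note: MC1000 strain lacking acrAB efflux and sulA so SOS filamentation is blocked; test concentration not given here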
[7] = small-molecule microarray binders of probe aLefty2, primary screen, biochemical, biotinylated probe, 635/667 nm fluorescence (AID 1094); conditions: higher = more signal;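 note: score merges spot fluorescence near 667 nm with spot signal-to-noise ratio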
[8] = system: Noggin (protein binding on small-molecule microarray); experiment: Noggin binders on small-molecule microarray, primary screen, biochemical, 635/667 nm fluorescence (AID 1095); conditions: 635 nm fluorescence, higher = more signal;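 note: score merges 667 nm feature fluorescence with signal to noise over triplicate slides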
[9] = biological target: Neurogenic locus notch homolog protein 3 (Homo sapiens) (UniProt Q9UM47); experiment: NOTCH3 binders on small-molecule microarray, primary screen, biochemical, 635/667 nm fluorescence (AID 1096); conditions: NOTCH3 binding, 635 nm fluorescence, higher = more signal
Chain of Neurogenic locus notch homolog protein 3 (Homo sapiens) (Q9UM47 whole entry, looked up): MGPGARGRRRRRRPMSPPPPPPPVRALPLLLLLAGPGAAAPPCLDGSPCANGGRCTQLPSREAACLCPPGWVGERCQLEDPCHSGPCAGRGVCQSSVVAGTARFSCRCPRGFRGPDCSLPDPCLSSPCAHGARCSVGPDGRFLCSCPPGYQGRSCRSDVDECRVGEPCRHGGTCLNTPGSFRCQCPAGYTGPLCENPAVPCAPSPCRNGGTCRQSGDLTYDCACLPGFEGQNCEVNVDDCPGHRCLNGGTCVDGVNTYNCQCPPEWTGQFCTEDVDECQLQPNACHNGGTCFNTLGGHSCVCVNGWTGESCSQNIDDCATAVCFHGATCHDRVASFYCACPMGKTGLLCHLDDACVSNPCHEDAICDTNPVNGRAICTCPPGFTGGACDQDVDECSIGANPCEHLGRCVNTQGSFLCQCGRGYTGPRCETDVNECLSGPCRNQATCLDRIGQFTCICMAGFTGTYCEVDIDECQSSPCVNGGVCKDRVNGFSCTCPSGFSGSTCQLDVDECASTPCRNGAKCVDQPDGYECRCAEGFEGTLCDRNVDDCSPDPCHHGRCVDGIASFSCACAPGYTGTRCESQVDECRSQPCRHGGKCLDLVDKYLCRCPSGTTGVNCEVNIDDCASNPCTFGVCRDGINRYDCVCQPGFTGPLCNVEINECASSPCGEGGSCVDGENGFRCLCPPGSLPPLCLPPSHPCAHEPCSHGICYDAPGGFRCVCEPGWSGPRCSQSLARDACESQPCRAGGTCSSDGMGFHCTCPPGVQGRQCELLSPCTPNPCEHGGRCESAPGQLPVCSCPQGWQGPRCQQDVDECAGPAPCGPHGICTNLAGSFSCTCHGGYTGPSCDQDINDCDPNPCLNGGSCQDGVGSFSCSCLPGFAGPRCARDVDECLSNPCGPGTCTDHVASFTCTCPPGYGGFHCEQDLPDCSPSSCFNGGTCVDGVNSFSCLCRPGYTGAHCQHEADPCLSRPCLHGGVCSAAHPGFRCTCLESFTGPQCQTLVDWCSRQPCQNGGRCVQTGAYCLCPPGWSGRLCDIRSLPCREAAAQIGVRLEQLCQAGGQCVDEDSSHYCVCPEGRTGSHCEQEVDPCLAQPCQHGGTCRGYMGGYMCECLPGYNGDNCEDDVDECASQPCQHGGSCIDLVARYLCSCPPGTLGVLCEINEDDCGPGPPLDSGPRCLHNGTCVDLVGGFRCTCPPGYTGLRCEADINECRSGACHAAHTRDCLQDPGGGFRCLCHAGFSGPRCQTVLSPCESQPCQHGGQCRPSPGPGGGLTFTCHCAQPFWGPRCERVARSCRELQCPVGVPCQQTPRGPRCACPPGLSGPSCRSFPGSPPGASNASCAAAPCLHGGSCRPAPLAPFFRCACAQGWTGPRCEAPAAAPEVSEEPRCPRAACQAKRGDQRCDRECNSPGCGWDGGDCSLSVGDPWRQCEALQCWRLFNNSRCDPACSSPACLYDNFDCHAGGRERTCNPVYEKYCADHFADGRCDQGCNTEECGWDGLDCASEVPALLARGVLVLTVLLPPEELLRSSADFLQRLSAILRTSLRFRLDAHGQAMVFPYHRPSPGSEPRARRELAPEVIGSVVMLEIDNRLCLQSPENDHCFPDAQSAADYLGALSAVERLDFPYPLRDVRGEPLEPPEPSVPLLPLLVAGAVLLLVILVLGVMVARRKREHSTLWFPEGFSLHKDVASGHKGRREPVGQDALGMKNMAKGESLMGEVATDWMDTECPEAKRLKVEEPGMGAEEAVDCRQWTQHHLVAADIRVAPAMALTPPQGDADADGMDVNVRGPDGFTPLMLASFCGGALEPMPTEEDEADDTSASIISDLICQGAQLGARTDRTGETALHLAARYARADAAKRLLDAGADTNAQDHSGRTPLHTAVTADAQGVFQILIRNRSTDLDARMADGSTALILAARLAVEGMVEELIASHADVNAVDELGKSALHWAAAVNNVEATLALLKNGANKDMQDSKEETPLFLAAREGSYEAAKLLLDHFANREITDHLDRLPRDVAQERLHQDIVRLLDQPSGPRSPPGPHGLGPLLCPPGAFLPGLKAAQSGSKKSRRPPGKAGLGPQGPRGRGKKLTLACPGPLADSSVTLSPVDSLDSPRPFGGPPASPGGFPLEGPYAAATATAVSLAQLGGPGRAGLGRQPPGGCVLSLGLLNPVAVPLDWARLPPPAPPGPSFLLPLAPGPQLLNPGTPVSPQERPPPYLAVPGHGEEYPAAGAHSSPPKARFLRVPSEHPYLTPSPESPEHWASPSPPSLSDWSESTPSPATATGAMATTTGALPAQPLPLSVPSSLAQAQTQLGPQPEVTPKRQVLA

[10] = small-molecule microarray binders of probe aEGFR, primary screen, biochemical, biotinylated probe, 635/667 nm fluorescence (AID 1097); conditions: higher = more signal;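 note: probe is a biotinylated anti-EGFR antibody binding compounds printed on slides; score combines fluorescence near 667 nm and signal to noise of each spot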
[11] = system: Plasmodium falciparum Sir2 (PF13_0152, Sir2A); experiment: pfSir2 binders on small-molecule microarrays, primary screen, biochemical, small-molecule microarray, 635 nm fluorescence (AID 1098); conditions: small-molecule microarray binding, fluorescence 635 nm; higher = more signal;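 note: score merges spot fluorescence intensity with its signal-to-noise ratio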
[12] = small-molecule microarray binders of probe aDKK1, primary screen, biochemical, biotinylated probe, 635/667 nm fluorescence (AID 1099); conditions: higher = more signal;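 note: score merges 667nm spot fluorescence with signal to noise across triplicate slides; reference of the scale not given here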
[13] = small-molecule microarray binders of probe aCHRDL2, primary screen, biochemical, biotinylated probe, 635/667 nm fluorescence (AID 1100); conditions: higher = more signal
[14] = splicing luciferase reporter signal modulators, primary screen, spliceosome inhibition project, cell-based, HEK293, splice +/- reporter (AID 1101); conditions: luminescence, 24 h, higher = more signal, called active from +8 up or from −8 down;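 note: HEK293 cells carrying a splicing-competent luciferase reporter gene; test concentration not given here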
[15] = biological target: Fibroblast growth factor 10 (Homo sapiens) (UniProt O15520); experiment: FGF10 binders on small-molecule microarrays, primary screen, biochemical, small-molecule microarray, 635 nm fluorescence (AID 1102); conditions: FGF10 binding, fluorescence 635 nm, higher = more signal
Chain of Fibroblast growth factor 10 (Homo sapiens) (O15520 whole entry, looked up): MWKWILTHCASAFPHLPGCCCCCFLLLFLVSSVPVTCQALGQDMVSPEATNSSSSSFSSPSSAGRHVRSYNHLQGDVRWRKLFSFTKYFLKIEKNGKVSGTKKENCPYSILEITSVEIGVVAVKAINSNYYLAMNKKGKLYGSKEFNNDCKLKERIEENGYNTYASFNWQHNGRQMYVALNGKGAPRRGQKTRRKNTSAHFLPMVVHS

[16] = system: glycogen synthase kinase-3 (GSK3A per assay name; protocol says GSK3B); experiment: GSK3 binders on small-molecule microarrays, primary screen, biochemical, small-molecule microarray, 635 nm fluorescence, GSK3A (AID 1103); conditions: small-molecule microarray binding, fluorescence 635 nm; higher = more signal; note: the record names both GSK3A and GSK3B
[17] = biological target: Epidermal growth factor receptor (Homo sapiens) (UniProt P00533); experiment: EGFR binders on small-molecule microarrays, primary screen, biochemical, small-molecule microarray, 635 nm fluorescence (AID 1104); conditions: EGFR binding, higher = more signal;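 note: score merges 667 nm emission intensity with spot signal to noise over triplicate slides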
Chain of Epidermal growth factor receptor (Homo sapiens) (P00533 whole entry, looked up): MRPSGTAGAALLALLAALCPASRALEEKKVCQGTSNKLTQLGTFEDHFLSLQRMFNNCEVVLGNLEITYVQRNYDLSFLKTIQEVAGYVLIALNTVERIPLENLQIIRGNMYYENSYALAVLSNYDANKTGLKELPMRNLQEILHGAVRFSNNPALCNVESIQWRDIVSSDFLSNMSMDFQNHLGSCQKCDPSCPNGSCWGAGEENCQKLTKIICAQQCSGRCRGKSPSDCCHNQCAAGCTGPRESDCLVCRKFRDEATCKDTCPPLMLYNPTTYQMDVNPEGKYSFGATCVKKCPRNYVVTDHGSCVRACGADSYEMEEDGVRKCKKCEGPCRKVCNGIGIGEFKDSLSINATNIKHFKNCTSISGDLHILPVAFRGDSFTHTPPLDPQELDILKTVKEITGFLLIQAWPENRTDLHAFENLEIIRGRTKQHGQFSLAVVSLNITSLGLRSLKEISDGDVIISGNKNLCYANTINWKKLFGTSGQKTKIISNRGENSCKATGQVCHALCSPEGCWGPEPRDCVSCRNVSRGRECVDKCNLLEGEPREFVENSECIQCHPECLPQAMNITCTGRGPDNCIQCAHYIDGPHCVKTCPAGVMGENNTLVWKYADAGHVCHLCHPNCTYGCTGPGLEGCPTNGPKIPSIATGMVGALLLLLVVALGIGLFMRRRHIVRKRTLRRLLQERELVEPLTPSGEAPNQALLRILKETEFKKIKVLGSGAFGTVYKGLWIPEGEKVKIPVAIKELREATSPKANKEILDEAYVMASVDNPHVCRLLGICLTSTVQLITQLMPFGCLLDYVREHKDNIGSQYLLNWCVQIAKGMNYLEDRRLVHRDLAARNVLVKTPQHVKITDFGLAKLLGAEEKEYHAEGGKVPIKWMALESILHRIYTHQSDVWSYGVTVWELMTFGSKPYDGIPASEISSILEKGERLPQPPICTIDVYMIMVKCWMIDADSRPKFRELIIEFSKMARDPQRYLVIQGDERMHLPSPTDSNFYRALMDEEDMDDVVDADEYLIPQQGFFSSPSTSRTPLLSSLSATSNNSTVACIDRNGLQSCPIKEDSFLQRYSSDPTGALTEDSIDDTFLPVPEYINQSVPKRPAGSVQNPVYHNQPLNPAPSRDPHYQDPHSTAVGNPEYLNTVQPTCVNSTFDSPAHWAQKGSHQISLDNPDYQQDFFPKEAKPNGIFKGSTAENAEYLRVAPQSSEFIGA

[18] = biological target: Follistatin-related protein 3 (Homo sapiens) (UniProt O95633); experiment: FSTL3 binders on small-molecule microarrays, primary screen, biochemical, small-molecule microarray, 635 nm fluorescence (AID 1105); conditions: FSTL3 binding, higher = more signal;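 note: score merges emission near 667 nm and signal to noise per printed spot across three slides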
Chain of Follistatin-related protein 3 (Homo sapiens) (O95633 whole entry, looked up): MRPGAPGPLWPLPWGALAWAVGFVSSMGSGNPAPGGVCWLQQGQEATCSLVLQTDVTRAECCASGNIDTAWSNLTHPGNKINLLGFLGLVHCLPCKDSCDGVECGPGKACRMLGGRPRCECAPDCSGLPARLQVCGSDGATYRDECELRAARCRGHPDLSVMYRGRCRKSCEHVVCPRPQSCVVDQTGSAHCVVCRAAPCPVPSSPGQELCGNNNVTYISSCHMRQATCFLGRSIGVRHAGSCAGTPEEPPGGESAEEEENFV

[19] = biological target: Dickkopf-related protein 1 (Homo sapiens) (UniProt O94907); experiment: DKK1 binders on small-molecule microarrays, primary screen, biochemical, small-molecule microarray, 635 nm fluorescence scan (AID 1106); conditions: DKK1 binding, higher = more signal;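 note: score merges emission near 667 nm with signal to noise over three replicate slides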
Chain of Dickkopf-related protein 1 (Homo sapiens) (O94907 whole entry, looked up): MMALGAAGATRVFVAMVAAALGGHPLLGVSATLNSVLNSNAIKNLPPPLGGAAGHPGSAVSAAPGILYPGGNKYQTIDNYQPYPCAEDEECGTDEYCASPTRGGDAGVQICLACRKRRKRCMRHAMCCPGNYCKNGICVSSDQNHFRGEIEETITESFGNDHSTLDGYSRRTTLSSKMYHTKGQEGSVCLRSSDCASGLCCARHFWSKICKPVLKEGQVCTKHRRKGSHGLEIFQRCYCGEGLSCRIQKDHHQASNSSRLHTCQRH

[20] = system: Inhibin beta A chain (activin A); experiment: INHBA (activin A) binders on microarrays, primary screen, biochemical, small-molecule microarray, 635 nm fluorescence scan (AID 1107); conditions: small-molecule microarray binding, higher = more signal;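 note: mouse activin A protein probed at 4.33 µg/mL on printed slides; score merges bound-protein fluorescence near 667 nm with spot signal-to-noise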

| Structure (SMILES) | composite z-score [1] | z-score [2] | z-score [3] | z-score [4] | composite z-score [5] | z-score [6] | composite z-score [7] | composite z-score [8] | composite z-score [9] | composite z-score [10] | composite z-score [11] | composite z-score [12] | composite z-score [13] | z-score [14] | composite z-score [15] | composite z-score [16] | composite z-score [17] | composite z-score [18] | composite z-score [19] | composite z-score [20] |
| --- | --- | --- | --- | --- | --- | --- | --- | --- | --- | --- | --- | --- | --- | --- | --- | --- | --- | --- | --- | --- |
| CCN(CC)c1ccc(N2CC=CC34O[C@@H]5C=CCCOC(=O)C5[C@H]3C(=O)N(CCCO)[C@@H]4C2=O)cc1 (stereo not given in full) | -0.664 | -0.452 (inactive) | -0.983 (inactive) | -0.282 (inactive) | -1.02 | 1.87 (inactive) | -0.122 | 0.232 | -0.155 | -0.162 | -1.99 | -0.404 | -0.373 | -0.542 (inactive) | -0.344 | -0.0608 | -0.365 | -0.0243 | -0.174 | 1.5 |
| C[C@H]1C2[C@H](Cc3ccccc3)NC(=O)[C@]23C(=O)N[C@H](Cc2ccccc2)C(=O)N[C@H](Cc2ccccc2)C(=O)NC/C=C/CCC/C=C/C3[C@@H]2O[C@]12C (stereo not given in full) | 0.786 | 0.524 (inactive) | -1.84 (inactive) | 0.254 (inactive) | 2.17 | 1.35 (inactive) | -0.241 | 1.58 | 0.62 | -0.152 | 1.17 | -0.319 | -0.327 | -0.549 (inactive) | 0.398 | 0.309 | 0.17 | 1.4 | 0.54 | 0.645 |
| O=C1OCC=C[C@H]2OC34C=CCN(c5ccc(Cl)cc5)C(=O)[C@H]3N(CCCO)C(=O)[C@@H]4[C@@H]12 (stereo not given in full) | 0.631 | 0.0783 (inactive) | -0.252 (inactive) | 0.0814 (inactive) | 2.56 | 1.3 (inactive) | -0.0783 | -0.996 | -0.478 | -0.28 | -0.0096 | -0.477 | 0.673 | -0.915 (inactive) | -0.742 | -1.19 | -0.781 | -0.551 | -1.32 | 1.23 |
| CN1C(=O)C2C=CC(C(O)C3=C[C@H]4C[C@@H](C3)C4(C)C)N(Nc3ccc([N+](=O)[O-])cc3[N+](=O)[O-])C2C1=O (stereo not given in full) | 1.49 | 1.07 (inactive) | 0.595 (inactive) | 1.96 (inactive) | 3.28 | -0.43 (inactive) | 0.256 | 0.0179 | 1.02 | 0.213 | 1.22 | 1.34 | 1.07 | 0.674 (inactive) | 0.721 | 1.28 | 0.21 | 0.988 | -0.446 | 0.844 |
| O=C1OCCC=C[C@H]2OC34C=CCN(CCN5CCOCC5)C(=O)[C@H]3N(CCO)C(=O)[C@@H]4C12 (stereo not given in full) | 0.134 | -0.698 (inactive) | -0.518 (inactive) | -0.482 (inactive) | -0.114 | 0.0484 (inactive) | -0.145 | 0.922 | 0.439 | -0.23 | -0.378 | -0.507 | -0.771 | -0.197 (inactive) | 0.217 | -0.594 | -0.803 | -0.0836 | 0.794 | 0.612 |
| COc1ccc(CCNC(=O)[C@@]2(C)c3ccccc3C(=O)N(Cc3ccccc3)[C@H]2c2ccc(CO)cc2)cc1 | 1.53 | -1.25 (inactive) | -1.1 (inactive) | -0.648 (inactive) | 3.05 | -0.0282 (inactive) | 0.166 | 1.33 | 1.07 | 0.0192 | 1.49 | 0.28 | 0.376 | -0.278 (inactive) | 1.26 | 0.707 | 0.433 | 1.43 | 0.548 | 0.684 |
| CC(C)NC(=O)[C@@]1(c2ccc([N+](=O)[O-])cc2)CC(=O)N(C(C)C)[C@@H]1c1ccc(CO)cc1 | 0.859 | -2.06 (inactive) | -0.476 (inactive) | -0.692 (inactive) | 2.61 | 1.26 (inactive) | 0.0945 | -1.14 | -0.323 | -0.253 | -0.277 | -0.247 | 1.07 | -0.64 (inactive) | -0.907 | -0.153 | -0.761 | -0.867 | -1.56 | -1.45 |
| CN1C(=O)C2C(C1=O)C1C=C(c3ccc(CO)cc3)C2C(C2CC2)N1Cc1cc2c(cc1Br)OCO2 (stereo not given) | 1.53 | -3.93 (inactive) | -6.09 (inactive) | 0.385 (inactive) | 3.49 | -0.911 (inactive) | 0.313 | 0.268 | 1.09 | 0.035 | 1.65 | 0.0878 | 0.886 | 0.0287 (inactive) | 0.966 | 1.14 | 0.482 | 1.22 | 0.334 | 1.22 |
| C[n+]1ccc2ccc(O)cc2c1 | 1.56 | 0.0119 (inactive) | -0.208 (inactive) | 2.96 (inactive) | 1.14 | -0.992 (inactive) | -0.0562 | 1.01 | 1.05 | -0.0453 | -0.0574 | -0.147 | -0.444 | 0.526 (inactive) | 1.07 | 0.534 | 1.19 | 1.45 | 1.31 | 1.53 |
| Cc1ccc(N2C(=O)c3ccccc3[C@](C)(C(=O)NCCN3CCOCC3)[C@@H]2c2ccc(CO)cc2)nc1 | -0.405 | 0.0623 (inactive) | -0.822 (inactive) | -0.324 (inactive) | 1.04 | -1.4 (inactive) | 0.0216 | -1.02 | -1.74 | -0.312 | 0.0614 | 0.0511 | 0.858 | 0.219 (inactive) | -1.01 | -1.73 | -1.41 | -1.74 | -0.979 | -0.472 |
